High-throughput results deposited in PubChem BioAssay by several laboratories.
Rows were chosen to be rich in hits. Some 4.5% of all compounds tested hit in one or more screens of this group.
Rce1 inhib: yeast Rce1p protease inhibitors, primary screen, biochemical, fluorescence, cell-free homogeneous. CAAX prenyl protease 2 (Saccharomyces cerevisiae (strain ATCC 204508 / S288c)), Q03530. yeast membranes, quenched prenylated peptide cleavage fluorescence. calls only. 0.27% of 290,000 active. AID 2563, 2010;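 active = fall in fluorescence gain of 50% or more versus controls, with final raw signal at or below 3038400; inconclusive = same 50% fall but final raw signal above 3038400; inactive = fall in fluorescence gain under 50%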;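 note: plate controls were neutral control wells for no effect and wells lacking membranes for full effect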
Efflux pump inh: inhibitors of Candida efflux pumps in yeast, primary screen, S. cerevisiae, Nile Red, multiplex | inhibition, % at 10 µM | 0.44% of 330,000 active | AID 485275, 2010 | S. cerevisiae Candida pump triplex;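 active = plate passing quality check with inhibition over a set limit, or well fluorescence over plate mean plus 4 SD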;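 note: Nile Red retained in pooled yeast measured as flow cytometry median fluorescence; 0% = buffer negative control and 100% = Enniatin B positive control; higher means more Nile Red kept so more efflux inhibition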
Rtt109 Vps75: inhibitors of C. albicans Rtt109/Vps75 HAT, primary screen, biochemical, ThioGlo CoA-SH fluorescence, plate reader. Histone acetyltransferase RTT109 (Candida albicans (strain SC5314 / ATCC MYA-2876)), …. 0.16% of 330,000 active. purified Rtt109/Vps75, 4 h. AID 540336, 2011. inhibition, % at 34.9 µM;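 active = inhibition of at least 50% in every replicate; inconclusive = best replicate reaches 50% inhibition but some replicates fall short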
ALR H2O2 inh: inhibitors of human ALR sulfhydryl oxidase, primary screen, biochemical, H2O2 detection, HRP-luminol luminescence, single point | FAD-linked sulfhydryl oxidase ALR (Homo sapiens), P55789 | purified ALR, DTT oxidation | inhibition, % (concentration not given with the values) | 3.8% of 290,000 active | AID 485317, 2010;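 active = mean replicate inhibition above about 79%, with every replicate also reaching it, limit read from the data; inconclusive = only one of the two criteria met; inactive = mean below limit and not every replicate reaching it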
Target sequence (P55789 whole entry, looked up): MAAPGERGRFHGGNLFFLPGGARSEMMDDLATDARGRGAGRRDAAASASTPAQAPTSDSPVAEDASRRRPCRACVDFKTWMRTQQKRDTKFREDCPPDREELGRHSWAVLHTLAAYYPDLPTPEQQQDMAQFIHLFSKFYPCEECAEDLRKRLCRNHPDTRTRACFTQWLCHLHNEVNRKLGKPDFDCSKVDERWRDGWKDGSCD
HDAC3 inh: HDAC3 deacetylase inhibitors, primary screen, biochemical, fluorescence, cell-free homogeneous. Histone deacetylase 3 (Homo sapiens), O15379. recombinant HDAC3, fluorogenic peptide/trypsin coupled. inhibition, % at 8.3 µM. 0.15% of 320,000 active; in the data active = inhibition above about 26%, passing the limit was not always enough; inconclusive = no clear call, values can overlap the other calls
Target sequence (O15379 whole entry, looked up): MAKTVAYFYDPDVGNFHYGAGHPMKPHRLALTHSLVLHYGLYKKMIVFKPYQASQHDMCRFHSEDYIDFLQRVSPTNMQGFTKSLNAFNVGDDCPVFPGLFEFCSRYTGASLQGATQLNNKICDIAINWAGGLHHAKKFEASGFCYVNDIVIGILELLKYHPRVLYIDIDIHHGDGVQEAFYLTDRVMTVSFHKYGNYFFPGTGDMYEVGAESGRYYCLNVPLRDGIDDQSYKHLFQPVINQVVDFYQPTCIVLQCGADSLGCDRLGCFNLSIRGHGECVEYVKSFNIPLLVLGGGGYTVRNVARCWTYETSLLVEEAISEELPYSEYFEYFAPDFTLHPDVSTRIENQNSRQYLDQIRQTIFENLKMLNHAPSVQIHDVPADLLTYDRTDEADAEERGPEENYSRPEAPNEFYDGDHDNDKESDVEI
GRK2 aptamer HTS: compounds blocking aptamer binding on GRK2 – biochemical, human GRK2, bead flow cytometry, HTS, primary screen | inhibition of aptamer binding, % at 10 µM | AID 488847, 2010 | Beta-adrenergic receptor kinase 1 (Homo sapiens), P25098 | FAM-aptamer displacement from GRK2 | 0.59% of 330,000 active;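 active = inhibition of aptamer binding above 40%, roughly 3 SD of noise, on plates passing a quality check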;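 note: median bead fluorescence of bound FAM aptamer so fluorescent compounds give negative values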
Starred values were filed as active, the others as inactive; i = inactive; ? = inconclusive; / = no result given; + = active, no number.

SMILES	Rce1 inhib	Efflux pump inh	Rtt109 Vps75	ALR H2O2 inh	HDAC3 inh	GRK2 aptamer HTS
O=C(NNC(=S)Nc1ccc(Br)cc1Cl)c1ccncc1	i	-0.4	2.2	74.0	1.7	4.0
CCN(CC)CCCNC(=O)c1cc(-c2ccc(O)cc2)on1	i	0.1	-0.1	99.1*	3.3	0.0
COc1ccc(C(=O)N/N=C/C2CC=CCC2)cc1OC (stereo not drawn)	i	0.1	2.0	92.7*	-2.3	2.0
Cc1cc(C)c(NC(=O)CN(C)C(C)C(=O)N2CCc3ccccc32)c(C)c1 (stereo not drawn)	/	0.1	-3.3	-19.2	1.4	0.0
CCC1C(=O)N=C(SCC(=O)Nc2ccc(S(N)(=O)=O)cc2)NC1=O (stereo not drawn)	i	-0.1	-12.4	99.5*	1.5	3.0
NS(=O)(=O)c1ccc(NC(=S)NNC(=O)c2ccc(Br)o2)cc1	i	0.1	6.7	94.9*	-10.3	3.0
O=C(c1cnn(C(=O)CN2CCCC2=O)c1)c1ccccc1O	/	-0.1	-6.7	74.5	0.7	3.0
CC(=O)c1cc(CN2CCC(n3nccc3NC(=O)c3ccccc3)CC2)cs1	i	0.0	-3.4	-6.8	-9.8	0.0
CCN(C(=O)CN1CCN(c2cccc(Cl)c2)CC1)c1c(N)n(Cc2ccccc2)c(=O)[nH]c1=O	i	0.3	26.0	92.0*	3.7	0.0
Oc1ccc(Br)cc1-c1cc(-c2ccco2)[nH]n1	i	0.3	-5.5	92.1*	2.8	1.0
C=C(C)C1(O)OC(=O)C=C1OC (stereo not drawn)	+	0.0	7.0	-62.4	-6.0	2.0
Cc1nc2ccc(-c3ccccc3)cc2o1	i	-0.1	0.0	96.1*	8.3	1.0
Cc1ccc(S(=O)(=O)NNC(=O)C(=O)NNc2ccccn2)cc1	i	0.0	8.5	95.2*	-4.5	0.0
CCCNC(=O)c1ccc(N2CCC3(CC2)CC(c2ccccc2)=NO3)c(NC(=O)c2ccccc2)c1	i	0.0	6.0	-3.1	-9.3	0.0
O=C(O)C1C2CC3OC(=O)C1C3C2 (stereo not drawn)	/	/	-1.2	/	/	/
NC(=O)C1CCN(c2nc(-c3ccccc3-c3ccccc3)cs2)CC1	/	-0.6	-6.8	55.6	-12.3	1.0
C=CCc1c(C)nc(SCC(N)=O)[nH]c1=O	i	-0.2	1.0	-3.1	5.3	1.0
COc1ccc(N2CCN(C(c3ccc4ncccc4c3)c3nnnn3C(C)C)CC2)cc1 (stereo not drawn)	i	0.2	8.1	76.3*	1.9	2.0
CCN(CC)CCNC(=O)c1cc2c(=O)n(C)c3ccccc3c2s1	+	0.1	-2.1	-3.9	-38.0	0.0
O=C(Nc1ccc2snnc2c1)N1CCSCC1	i	-0.2	7.6	92.9*	-2.6	0.0
Cc1ccc2c(c1)c1c(n2C)-c2[nH]ncc2CC1	/	0.0	-9.4	93.8*	8.2	2.0
CCOC(=O)c1ccc(N2C(=O)c3n[nH]c(C)c3C2c2ccc(OC)cc2)cc1 (stereo not drawn)	i	0.0	76.6*	-5.4	9.4	3.0
COc1ccc(N2CCN(Cc3nc4c(c(=O)n(C)c(=O)n4C)n3C(C)C(C)=O)CC2)cc1 (stereo not drawn)	i	0.2	0.8	88.5*	-1.2	5.0
Cc1ccc(-c2ccc(S(=O)(=O)NCc3ccco3)cc2)cc1	i	-0.1	-3.7	-5.6	1.0	0.0
O=C(O)c1ccc(O)c(O)c1	/	-0.3	-5.0	98.0*	1.1	3.0
SMILES	Rce1 inhib	Efflux pump inh	Rtt109 Vps75	ALR H2O2 inh	HDAC3 inh	GRK2 aptamer HTS
CCN(CC)CCCNC(=O)CCc1c(C)n(CC)c2cc(-c3ccccc3OC)nn2c1=O	+	-0.1	-2.6	/	-25.9	0.0
Cc1ccc(Oc2nc3ccccn3c(=O)c2/C=C(\C#N)C(=O)NC2CCS(=O)(=O)C2)c(C)c1 (stereo not drawn)	i	0.4	-15.9	83.8*	8.4	2.0
CC(=O)c1ccc(NC(=O)CSc2nnc(Cn3cnc4ccccc43)o2)cc1	i	0.0	-8.1	96.8*	5.2	0.0
O=C(NCc1ccco1)c1cc2c(s1)CSC2	i	-0.5	/	98.8*	?	14.0
CC(=O)Nc1ccc(SCC(=O)c2cc(C)ccc2C)cc1	/	0.1	35.2	98.3*	7.3	0.0
Cc1cccc(-c2nc(CS(=O)CC(=O)NCCc3ccc(Cl)cc3)c(C)o2)c1 (stereo not drawn)	i	-0.1	-4.2	91.4*	-2.3	1.0
COC(=O)c1cccc(Oc2cccc(Cl)n2)c1	i	-0.1	53.6*	-7.6	-1.1	0.0
COc1ccc(-c2nc(CN3CCN(Cc4ccccc4)CC3)c(C)o2)cc1	i	0.1	-3.9	-3.6	10.3	0.0
COc1ccccc1OCC(=O)Nc1ccc(S(=O)(=O)Nc2cc(C)on2)cc1	i	0.3	-3.1	88.8*	-4.8	4.0
CCOC(=O)c1ccc(-c2ccc3c(c2)CCC3)nc1C	i	0.2	-5.7	-4.1	4.2	2.0
C=CCNC(=O)O/N=C/c1csc([N+](=O)[O-])c1	i	-0.1	8.4	-18.4	3.7	2.0
CCCC(=O)Nc1cc(S(=O)(=O)N(CC)CC)ccc1Cl	i	-0.8	-7.7	98.0*	-2.7	11.0
COC(C(=O)N/N=C(\C)c1ccc(C)cc1)c1ccccc1 (stereo not drawn)	i	0.0	2.8	-12.0	6.1	2.0
Cc1nc2cc(NCc3ccc(Cl)cc3)ccc2n1C	i	-0.1	4.6	?	-2.3	0.0
O=C1C(=O)N(Cc2cccs2)c2ccccc21	i	-0.1	-2.0	-32.5	8.5	3.0
COc1ccc(N2CCN(CC(=O)Nc3ccc(C)c(C)c3)CC2)cc1	i	0.1	2.6	98.0*	7.5	2.0
O=C(COC(=O)c1cc(Cl)ccc1O)NCCC1=CCCCC1	i	0.0	-1.2	-21.8	-0.1	0.0
COc1ccc2c(c1)c(C(=O)N/N=C/c1ccc(O)c(O)c1)c(C)n2C	i	4.2	1.1	99.5*	5.4	1.0
COc1cccc(-c2nn3c(-c4ccco4)nnc3s2)c1	i	0.0	-0.8	94.4*	6.0	6.0
Cc1c(CCC(=O)O)c(=O)oc2cc(OCc3cccc(F)c3)ccc12	+	-0.3	-14.3	-1.1	-25.4	0.0
CC(C)(C)OC(=O)C(C1NC(C(=O)O)C(C)(C)S1)N1C(=O)c2ccccc2C1=O (stereo not drawn)	/	/	-1.5	/	/	/
